Bioassay records deposited in PubChem BioAssay by several laboratories.
The list is not random: actives were taken first. Their share in the collection is about 3.2%.
MsrA inhibitor: bovine MsrA inhibition | purified bovine MsrA, absorbance read-out | 360,000 tested, 0.75% active | inhibition, % at 15.5 µM; in the data active = inhibition above about 4.5%
DAGLB inhibitor: diacylglycerol lipase beta (human) inhibition | HEK293T DAGLB membrane lysate, EnzChek fluorogenic substrate | 340,000 tested, 0.059% active | Q8NCG7 | inhibition, % at 5.17 µM; in the data active = inhibition above about 34%
bovine MsrA act: bovine methionine sulfoxide reductase A activation. purified bovine MsrA, absorbance read-out. activation, % at 10.6 µM. 360,000 tested, 0.3% active. AID 602163; in the data active = activation above about 7.5%
NadD inh: inhibitors of Staphylococcus aureus NadD; purified NadD enzyme, colorimetric absorbance read-out; inhibition, % at 20 µM; 360,000 tested, 0.78% active; in the data active = inhibition above about 26%
rCAG binder: molecules binding r(CAG) RNA repeats; AID 651821; inhibition, % at 3 µM; r(CAG) RNA repeat, TO-PRO-1 dye displacement fluorescence; 370,000 tested, 1.3% active;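 active = inhibition above the plate cutoff, the mean of all test compounds on that plate plus 3 SD, cut at about 35% in these data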;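 note: higher means more dye released from RNA so lower well fluorescence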
Pemphigus Ab inh: inhibitors of pemphigus antibody binding to human desmoglein-3. P32926. DSG3-coupled beads, scFv-anti-DSG3-GFP binding, flow cytometry; stronger effect = lower value. binding (percent of control), % at 10 µM. 310,000 tested, 0.48% active. AID 588358;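 active = binding more than 3 SD below its plate's average and above zero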;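 note: hits lower antibody fragment binding to DSG3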
Target sequence (P32926 whole entry, looked up, the tested form may be a part): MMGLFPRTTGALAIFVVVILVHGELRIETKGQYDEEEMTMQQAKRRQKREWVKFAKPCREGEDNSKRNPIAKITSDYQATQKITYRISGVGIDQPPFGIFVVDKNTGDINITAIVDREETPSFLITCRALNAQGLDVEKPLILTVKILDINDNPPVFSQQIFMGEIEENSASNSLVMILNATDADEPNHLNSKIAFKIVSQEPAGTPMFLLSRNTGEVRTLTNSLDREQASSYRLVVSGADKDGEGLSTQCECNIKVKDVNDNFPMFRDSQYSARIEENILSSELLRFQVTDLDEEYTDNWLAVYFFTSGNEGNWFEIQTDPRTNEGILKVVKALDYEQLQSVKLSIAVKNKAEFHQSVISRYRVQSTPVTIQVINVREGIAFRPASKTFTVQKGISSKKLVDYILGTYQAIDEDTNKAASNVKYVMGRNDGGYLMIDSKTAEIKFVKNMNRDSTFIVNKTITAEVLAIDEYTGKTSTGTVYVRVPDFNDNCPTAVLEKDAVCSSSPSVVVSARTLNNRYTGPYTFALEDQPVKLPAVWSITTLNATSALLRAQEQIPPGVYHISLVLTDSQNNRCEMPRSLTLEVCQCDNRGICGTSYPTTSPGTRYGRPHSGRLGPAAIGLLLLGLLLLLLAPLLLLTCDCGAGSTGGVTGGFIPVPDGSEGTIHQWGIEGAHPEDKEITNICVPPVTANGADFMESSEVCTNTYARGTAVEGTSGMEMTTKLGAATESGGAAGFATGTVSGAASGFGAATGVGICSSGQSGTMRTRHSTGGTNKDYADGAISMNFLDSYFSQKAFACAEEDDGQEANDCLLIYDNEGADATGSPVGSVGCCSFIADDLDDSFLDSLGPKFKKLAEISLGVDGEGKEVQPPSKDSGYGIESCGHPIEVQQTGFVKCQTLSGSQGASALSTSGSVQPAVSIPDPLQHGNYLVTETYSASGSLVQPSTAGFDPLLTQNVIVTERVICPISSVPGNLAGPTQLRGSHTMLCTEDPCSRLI
rCAG bind conf: r(CAG) RNA repeat binding, confirmation. inhibition, % at 3 µM. shares compounds with rCAG binder. TO-PRO-1 dye displacement fluorescence. 4,300 tested, 70% active;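 active = inhibition above a per-plate cutoff, the mean inhibition of sample wells plus 3 SD, cut at about 35% in these data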;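 note: loss of TO-PRO-1 fluorescence as compound displaces dye from 1x1 AA loop RNA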
DNA CAG counter: disrupts DNA CAG TO-PRO-1 complex, flagging rCAG hits; 4,300 tested, 94% active; d(CAG) DNA oligo TO-PRO-1 dye displacement, fluorescence; shares compounds with rCAG binder; inhibition, % at 3 µM;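 active = inhibition above its plate's cutoff, the mean test-well inhibition plus 3 SD, cut at about 4.8% in these data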;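 note: hits displace the dye from DNA and so lower well fluorescence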
dCAG dye DR: counter-screen for rCAG binders: inhibitors of DNA CAG TO-PRO-1 complex; IC50, µM; DNA CAG/GTC duplex TO-PRO-1 dye displacement fluorescence; 250 tested, 20% active; shares compounds with rCAG binder; in the data active = IC50 below about 10 µM
A number is an active result; i = inactive; nt = no result given.

SMILES	MsrA inhibitor	DAGLB inhibitor	bovine MsrA act	NadD inh	rCAG binder	Pemphigus Ab inh	rCAG bind conf	DNA CAG counter	others
COc1ccc(-c2nnc(Nc3ccc(S(=O)(=O)Nc4nccs4)cc3)c3ccccc23)cc1	i	i	i	i	35.0	i	49.7	19.0
Cc1ccc(OCc2nnc(SCC(=O)Nc3nccs3)n2-c2ccccc2)cc1C	i	i	i	i	i	i	nt	nt
COc1ccc(S(=O)(=O)Nc2ccc(N3CCOCC3)cc2)cc1[N+](=O)[O-]	i	i	i	i	i	i	nt	nt
O=C(Nc1ccc(S(=O)(=O)Nc2cnc3ccccc3n2)cc1)c1cccc(OC(F)F)c1	i	i	i	i	55	i	35	6.7
COc1ccc(NC(=O)C(c2ccccc2)n2c(=O)c(-c3ccco3)nc3ccccc32)cc1 (stereo unspecified)	i	nt	nt	nt	i	nt	nt	nt
COc1ccc(-c2nc(-c3ccccc3)c(-c3cc([N+](=O)[O-])ccc3C)[nH]2)cc1O	i	i	i	i	i	i	nt	nt
COC(=O)[C@]12C[C@H](CC(=O)NCCCN3CCCC3=O)C(=O)N(Cc3ccco3)C1=C[C@H](C1CCCC1)O[C@@H]2C	nt	nt	nt	nt	i	nt	nt	nt
COc1cc(/C=C/C(=O)O)cc(S(=O)(=O)Nc2cc(Cl)c(Cl)cc2Cl)c1OC	i	i	i	i	64.8	i	36.6	7.4
Cc1ccc([C@@H]2CC=C(C(=O)O)[C@H](c3ccc(F)cc3)N2S(=O)(=O)c2ccc(C)cc2)cc1	i	i	i	i	54	i	61	24
O=C(Nc1ccc(Cl)c(S(=O)(=O)Nc2ccccc2Cl)c1)c1cccs1	i	i	i	i	48	i	i	11
CCOc1ccccc1NC(=O)CSc1nc2nc(-c3cccs3)cc(C(F)(F)F)c2c(=O)[nH]1	i	i	i	i	70	i	79	48
CC1CCCN(S(=O)(=O)c2ccc(C(=O)Nc3nnc(-c4ccco4)o3)cc2)C1 (stereo unspecified)	i	i	i	i	41	i	38	13
COc1cc(/C=C2/C(=O)NN(c3ccc(F)cc3)C2=O)cc(Cl)c1O	i	i	i	i	i	i	nt	nt
COc1cc2[nH]c(=O)c(C(=O)NCc3ccc(F)cc3)c(O)c2cc1OC	i	i	i	i	i	i	nt	nt
COc1ccccc1Cc1c(-c2ccc(Cl)cc2)nc2ccc(Br)cn12	i	nt	i	i	41.7	nt	i	6.8
Cc1ccccc1-n1c(=O)/c(=C\c2ccco2)s/c1=C(/C#N)C(=O)Nc1ccccc1	i	i	i	i	i	i	nt	nt
CC(C)OC(=O)/C(=C\c1ccc2c(c1)c1ccccc1n2C)NC(=O)c1ccccc1	i	i	i	i	i	i	nt	nt
C=CCN1C(=O)[C@H](CC(=O)N2CCOCC2)[C@@]2(C(=O)OCC)CCCC=C12	nt	nt	nt	nt	i	nt	nt	nt
CC(=O)Nc1ccc(S(=O)(=O)Nc2nc3ccccc3nc2Nc2ccc3ccccc3c2)cc1	i	i	i	i	75	i	93	82
CN(C)c1ccc(O)c2c1CC1CC3C(N(C)C)C(=O)C(C(N)=O)=C(O)[C@@]3(O)C(=O)C1=C2O (stereo partly specified)	i	i	i	i	i	i	nt	nt
COc1cc(-c2c(C(=O)c3ccccc3)[nH]c(N)c2C(=O)NCCc2c[nH]c3ccccc23)ccc1F	i	nt	nt	nt	i	nt	nt	nt
N=C1/C(=C\c2ccc(-c3cc(Cl)cc(Cl)c3)o2)C(=O)N=C2SC=C(c3ccccc3)N12	i	i	i	i	37.1	i	38.4	22.1
CC(C)S(=O)(=O)C1=NSC2=NC(=O)/C(=C\c3ccc(-c4ccccc4)o3)C(=N)N21	i	i	i	i	38.0	i	87.0	65.8
C=CC[C@@H]1NN2C(=O)[C@@H](CCc3ccccc3)[C@@H]3c4ccccc4C=NN3[C@@H]2c2ccccc21	nt	nt	nt	nt	i	nt	nt	nt
Cc1cccc(NS(=O)(=O)c2ccc(C)c(NS(=O)(=O)c3cccs3)c2)c1	i	i	i	i	36	i	i	7.9
SMILES	MsrA inhibitor	DAGLB inhibitor	bovine MsrA act	NadD inh	rCAG binder	Pemphigus Ab inh	rCAG bind conf	DNA CAG counter	others
CNc1snc(C)c1C(=O)OC(C)C(=O)Nc1cccc(OC)c1 (stereo unspecified)	i	i	i	i	i	i	nt	nt
Cc1ccc([C@@H]2CC=C(C(=O)O)[C@H](c3ccc(Br)cc3)N2S(=O)(=O)c2ccc(C)cc2)cc1	i	i	i	i	82	i	84	50
CC(C)NC(=O)c1csc(COCCO)n1	i	nt	i	i	i	nt	nt	nt
CCCn1nc(C(=O)Nc2ccc(S(=O)(=O)Nc3nccs3)cc2)c2ccccc2c1=O	i	i	i	i	65	i	56	23
CCS(=O)(=O)C1=NN2C(=N)/C(=C\c3ccc(OCCOc4cccc(OC)c4)c(OC)c3)C(=O)N=C2S1	i	i	i	i	49	i	91	76
Cc1ccc(-c2cc(-c3nnc(SCC(=O)Nc4cccc5ccccc45)n3N)[nH]n2)cc1	nt	nt	nt	nt	i	nt	nt	nt
CCCCCCCCCCCC(=O)c1c(O)cccc1O	i	i	i	i	41	i	39	23
Cc1ccc(-c2nc3ccc(C)cn3c2Cc2ccccc2C(F)(F)F)cc1	i	nt	i	i	36	nt	i	i
NC(C(=O)O)C1ON=C(Cl)C1O (stereo unspecified)	i	i	i	i	41	i	i	i
CCN(CC)C(=O)C1=C(C)N(CCCN2CCCC2=O)C(=O)C(CC(=O)NCc2cccs2)C1 (stereo unspecified)	i	i	i	i	i	nt	nt	nt
COc1ccc(OC)c(-n2c(O)cnc2Nc2nc(C)cc(C)n2)c1	i	i	i	i	i	nt	nt	nt
COc1ccc(O)c(/C=C2/SC(=S)N(Cc3ccccc3)C2=O)c1	i	i	i	i	i	i	nt	nt
C=CC[C@H]1c2ccccc2[C@H]2N3N=Cc4ccccc4[C@H]3[C@H](CCc3ccccc3)C(=O)N2N1C(=O)c1ccccc1	nt	nt	nt	nt	i	nt	nt	nt
CCCCOCCCNC(=O)C[C@H]1C[C@@]2(C(=O)OC)C(=C[C@H](C(C)(C)C)O[C@@H]2C)N(Cc2ccco2)C1=O	nt	nt	nt	nt	i	nt	nt	nt
S=c1[nH]nc(COc2ccccc2)n1/N=C/c1cccc(Br)c1	i	i	i	i	42.4	i	44.2	14.1
CN(C)S(=O)(=O)c1ccc(/C(O)=C2/C(=O)C(=O)N(Cc3cccnc3)C2c2ccncc2)cc1 (stereo unspecified)	i	i	i	i	i	i	nt	nt
